Laboratory results from PubChem BioAssay.
A number with no mark means an inactive call. How the calls were made is not given here.

Biological target: Pantothenate synthetase (Mycobacterium tuberculosis (strain ATCC 25618 / H37Rv)) (UniProt P9WIL5)
Assay: Coupled enzyme confirmation of inhibitors against recombinant Mtb PanC (AID 375);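 further: 0% = full reaction with vehicle and 100% = no enzyme background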
Conditions: coupled enzyme assay; at 10 µM, stronger effect = higher value

Sequence of Pantothenate synthetase (Mycobacterium tuberculosis (strain ATCC 25618 / H37Rv)) (P9WIL5 whole entry, looked up): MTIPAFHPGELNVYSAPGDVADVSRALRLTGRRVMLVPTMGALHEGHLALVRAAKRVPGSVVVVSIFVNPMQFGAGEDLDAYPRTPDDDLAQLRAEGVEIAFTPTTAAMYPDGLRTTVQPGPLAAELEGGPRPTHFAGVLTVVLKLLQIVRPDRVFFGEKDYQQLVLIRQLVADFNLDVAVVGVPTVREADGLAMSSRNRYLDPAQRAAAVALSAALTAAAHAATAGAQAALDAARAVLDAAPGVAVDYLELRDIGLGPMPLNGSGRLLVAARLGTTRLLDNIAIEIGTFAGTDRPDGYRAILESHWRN

## CC1(C)CC(=O)N(CC(=O)NCc2ccccc2)c2ccccc2S1(=O)=O
  inhibition: 0%

## CC1=NN(c2ccccc2)C(=O)C1
  inhibition: 0%

## O=C1c2ccccc2C(=O)N1CCN1CCCCC1
  inhibition: 7%

## COc1ccccc1OCCNC(=O)c1cccs1
  inhibition: 0%

## CCN(CCCNC(=O)COc1cc(=O)n(CC)c2ccccc12)c1ccccc1
  inhibition: 0%

## Cc1ccc2cc(CCNC(=O)C(C)C)c(=O)[nH]c2c1C
  inhibition: 3%

## CC(C)OC(=O)CSc1nc2cccnc2n1C1CCCCC1
  inhibition: 4%

## CCn1cc(C(=O)Nc2cc3c(cc2NC(C)=O)OCCO3)c(=O)c2ccc(C)nc21
  inhibition: 1%

## O=S(=O)(NCC(O)COCc1ccco1)c1cccs1 (stereo not given)
  inhibition: 2%

## COc1ccc(NC(=O)CC2CCCCC2)cc1OC
  inhibition: 4%

## COCCCN1C(=O)C(O)=C(C(C)=O)C1c1ccccn1 (stereo not given)
  inhibition: 3%

## Cc1ccsc1C(C(=O)NC1CCCCC1)N(C(=O)Cc1cccs1)C1CC1 (stereo not given)
  inhibition: 0%

## Cc1ccc(NC(=O)c2ccccc2O)cc1
  inhibition: 1%

## COCCn1c(SCC(=O)Nc2nnc(C)s2)nnc1-c1c[nH]c2ccccc12
  inhibition: 0%

## O=C(NC1CC2CCC1C2)C1COc2ccccc2O1 (stereo not given)
  inhibition: 0%

## CC(O)c1n(C)c(Cl)c[n+]1C (stereo not given)
  inhibition: 3%

## CCNS(=O)(=O)c1c(C)cc(N2CCCC2=O)cc1C
  inhibition: 6%

## Cc1ccc2cc(CN(CCN3CCCC3)C(=O)Nc3ccc(F)cc3)c(=O)[nH]c2c1C
  inhibition: 0%

## CCCN(CCC)C(=O)CSc1nc2ccccc2c(=O)n1C1CCCC1
  inhibition: 7%

## O=C(COC(=O)C1CC2C=CC1C2)Nc1ccc2c(c1)OC(F)(F)O2 (stereo not given)
  inhibition: 0%

## Cc1c(NC(=O)c2ccc(=O)oc2)c(=O)n(-c2ccccc2)n1C
  inhibition: 6%

## O=C(Nc1ccc2c(c1)OCO2)C(c1ccc(Cl)cc1)N1CCN(C(=O)c2ccco2)CC1 (stereo not given)
  inhibition: 0%

## COc1cc2c(C#N)c(N3CCN(c4ccccc4OC)CC3)nc(N)c2c(N)n1
  inhibition: 0%

## CCc1n[nH]c2c1C(=O)CC(C)(C)C2
  inhibition: 2%

## CC(C)CNC(=O)c1ccccc1NC(=O)c1ccc(CN2CCOCC2)cc1
  inhibition: 3%

## CC(=O)NS(=O)(=O)c1ccc(NC(=O)c2ccccc2F)cc1
  inhibition: 0%

## c1ccc2c(c1)CNc1ccccc1C2
  inhibition: 0%

## CCN(CC)CCCNC(=O)c1nn(-c2ccc(OC)cc2OC)c(=O)c2ccccc12
  inhibition: 0%

## Cc1ccc(Cn2nnc3c(=O)[nH]c(C4CCN(S(=O)(=O)c5ccc(F)cc5)CC4)nc32)cc1
  inhibition: 3%

## COc1cc(OC)cc(C(=O)N2CCN(C(=O)c3ccc(OC)c(OC)c3)CC2)c1
  inhibition: 1%

## N#CC1=C(N)OC(c2ccccc2)=C(C#N)C1c1ccc2c(c1)OCO2 (stereo not given)
  inhibition: 0%

## Cc1cc(C)c2c(N)c(C(=O)N3CCN(c4ncccn4)CC3)sc2n1
  inhibition: 3%

## Cc1c(Cl)cccc1Nc1ccccc1C(=O)O
  inhibition: 1%

## COc1cccc(NC(=O)c2ccco2)c1
  inhibition: 0%

## CCOC(=O)c1ccc(NC(=O)CCNc2c(N3CCCC3)c(=O)c2=O)cc1
  inhibition: 0%

## CCOC(=O)CCCOC(=O)c1ccc(S(=O)(=O)N(C)C)cc1
  inhibition: 0%

## CNS(=O)(=O)c1cccc(C(=O)OCC(=O)c2cc(C)n(-c3ccc4c(c3)OCO4)c2C)c1
  inhibition: 0%

## CN(C)c1nc(Oc2ccc(N)cc2)nc(N(C)C)n1
  inhibition: 0%

## CS(=O)(=O)N1CCN(c2ccccc2NC(=O)c2ccc(-c3ccc(Cl)cc3Cl)o2)CC1
  inhibition: 7%

## Cc1oc(-c2ccccc2)cc1C(N)=O
  inhibition: 0%

## CCc1nnc(NC(=O)CSc2nnc3ncccn23)s1
  inhibition: 11%

## CN1CCN(C(=O)NC2CCCN2S(=O)(=O)c2ccc(Cl)cc2)CC1 (stereo not given)
  inhibition: 0%

## COc1ccc(-c2noc(CCC(=O)Nc3nc4ccccc4s3)n2)cc1
  inhibition: 0%

## CCN(CC)S(=O)(=O)N1CCC(C(=O)NC2CCCc3ccccc32)CC1 (stereo not given)
  inhibition: 0%

## COCCN(CC(=O)NCc1ccccc1)C(=O)CCC(=O)Nc1ccccn1
  inhibition: 0%

## Cc1ccc(C)c(S(=O)(=O)n2cnc3ccccc32)c1
  inhibition: 0%

## CC(C)OC(=O)C(CC(=O)O)NCc1ccccc1 (stereo not given)
  inhibition: 1%

## CCOc1ccc(CSC(CC(=O)O)C(=O)O)cc1 (stereo not given)
  inhibition: 6%

## CCOc1ccc2[nH]c(=O)c(C(c3nnnn3CC3CCCO3)N3CCc4ccccc4C3)cc2c1 (stereo not given)
  inhibition: 0%

## Cc1ccccc1N(CC(=O)NCC1CCCO1)C(=O)C1(C)CC(=O)N=C2C=CC=CN21 (stereo not given)
  inhibition: 0%
